Reference: PubChem BioAssay (NCI)
About 83,000 compounds went through this panel and 20% of them were active in at least one assay; those are over-represented in the sample as a whole.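 Plates (96-well) were seeded with cells, treated with compound at one concentration, and incubated for 48 hours before percent growth was determined.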 A number with no mark means an inactive call. Active and inactive are the calls of the source. How the source made its calls: active means growth percent below 10; inactive means the rest.

What was measured:
Test in all cases: NCI-60 one-dose screen, 48 h (100 = growth as untreated, 0 = no growth, -100 = all killed)
DU-145 prostate = conditions: 10 µM
MALME-3M melanoma = conditions: 10 µM
MDA-MB-231 breast = conditions: 10 µM
SF-268 CNS = conditions: 10 µM
SF-295 CNS = conditions: 10 µM
SF-539 CNS = conditions: 10 µM
HCT-15 colon = conditions: 10 µM
HT29 colon = conditions: 10 µM
SNB-75 CNS = conditions: 10 µM
SNB-19 CNS = conditions: 10 µM
U251 CNS = conditions: 10 µM
PC-3 prostate = conditions: 10 µM
SK-MEL-5 melanoma = conditions: 10 µM
UACC-62 melanoma = conditions: 10 µM unless noted
LOX IMVI melanoma = conditions: 10 µM
SK-MEL-28 melanoma = conditions: 10 µM
UACC-257 melanoma = conditions: 10 µM
M14 melanoma = conditions: 10 µM
RXF 393 renal = conditions: 10 µM
K-562 leukemia = conditions: 10 µM

| Compound | growth (DU-145 prostate) [%] | growth (MALME-3M melanoma) [%] | growth (MDA-MB-231 breast) | growth (SF-268 CNS) [%] | growth (SF-295 CNS) | growth (SF-539 CNS) | growth (HCT-15 colon) [%] | growth (HT29 colon) | growth (SNB-75 CNS) | growth (SNB-19 CNS) [%] | growth (U251 CNS) [%] | growth (PC-3 prostate) [%] | growth (SK-MEL-5 melanoma) | growth (UACC-62 melanoma) | growth (LOX IMVI melanoma) | growth (SK-MEL-28 melanoma) | growth (UACC-257 melanoma) | growth (M14 melanoma) | growth (RXF 393 renal) | growth (K-562 leukemia) [%] |
| --- | --- | --- | --- | --- | --- | --- | --- | --- | --- | --- | --- | --- | --- | --- | --- | --- | --- | --- | --- | --- |
| Nc1ccc(NC(=O)c2cccc(N)c2)cc1 | 108 | 85.7 | 97.1% | 102 | 92.5% | 96.3% | 101 | 105% | 91.3% | 94.8 | 96.2 | 82.9 | 103% | 96.5% | 89.9% | 104% | – | – | – | – |
| C/C=C/CC(C)C(O)C1C(=O)NC(CC)C(=O)N(C)CC(=O)N(C)C(CC(C)C)C(=O)NC(C(C)C)C(=O)N(C)C(CC(C)C)C(=O)NC(C)C(=O)NC(C)C(=O)N(C)C(CC(C)C)C(=O)N(C)C(CC(C)C)C(=O)N(C)C(C(C)C)C(=O)N1C (stereo not given) | 39 | – | -6.48% (active) | 38.3 | -16.7% (active) | -1.51% (active) | – | -37.2% (active) | – | 41.7 | 29.7 | 11.7 | 2.67% (active) | 2.53% (active) | 0.362% (active) | -36.4% (active) | 1.79% (active) | 4.21% (active) | – | – |
| CC(=O)Nc1cccc(Cl)c1C | 106 | 101 | 99.5% | 92.3 | 105% | 107% | 106 | 97.1% | 87.1% | 107 | 88.9 | – | 102% | – | 96.8% | 107% | 84.9% | 108% | 106% | – |
| Nc1ccc(C(=O)c2ccc(N)c(Br)c2)cc1Br | – | 78.8 | 24.8% | – | 17.6% | -11.2% (active) | 18 | -14.2% (active) | -5.35% (active) | 33.4 | 18.2 | 22.4 | 8.91% (active) | 28.7% | 12.9% | 45% | 67.1% | – | -17.4% (active) | 15.7 |
| CC1=CC(=O)c2ccccc2C1=O | 113 | – | 98.8% | 119 | 109% | 104% | 102 | 112% | 90.9% | 101 | 101 | 108 | 103% | 100% | 96.5% | – | 104% | 107% | – | – |
| O=C1c2ccccc2C(=O)N1OCc1ccccc1 | 112 | 98.2 | 104% | 106 | 110% | 102% | 109 | 103% | 83.6% | 112 | 113 | 77.7 | 110% | 108% | 109% | 113% | 122% | – | 122% | – |
| CCCCCCCCCCCCCCCCC1CC(=O)OC1=O (stereo not given) | 121 | 114 | 98.3% | 113 | 99.3% | 104% | 107 | 109% | 101% | 105 | 96.4 | 98.9 | 103% | 102% | 103% | 105% | 104% | – | 116% | – |
| CC1=C(/C=C/C(C)=C/C=C/C(C)=C/CO)C(C)(C)CCC1 | 112 | 120 | 102% | 114 | 110% | 105% | 112 | 112% | 95.3% | 95.7 | 102 | 96.5 | 107% | 99.2% | – | 113% | 99.9% | 104% | – | – |
| Cc1ccccc1N=C(c1ccccc1)C1C(=O)c2ccccc2C1=O | – | – | 98.7% | 88.1 | 93.6% | 77.8% | 58.7 | 75.9% | 90% | 97.1 | 87.7 | 59.8 | -0.209% (active) | 63.1% | 85.9% | 89.4% | 96% | 78% | – | 61.8 |
| CCOC(=O)C(C#N)Cc1ccccc1 (stereo not given) | – | 136 | – | 113 | 104% | 114% | – | 104% | 99.1% | 100 | 112 | 90.2 | 117% | 111% | 107% | 120% | 117% | 108% | 124% | 125 |
| O=[N+]([O-])c1ccc(N=Nc2ccccc2)cc1 | – | 101 | 88.9% | 89.6 | 91.3% | 98.8% | – | 92.2% | 88.5% | 96.7 | 90.5 | 83.5 | 99% | 91.4% | 92% | 99.3% | 108% | 102% | 107% | 87.2 |
| Cc1cc(=O)[nH]c(NN=C2CCCC2)n1 | 112 | 108 | 102% | 112 | 108% | 107% | 106 | 107% | 89.1% | 108 | 120 | 80.7 | 115% | 100% | 110% | 113% | 125% | 112% | 121% | – |
| O=C(CCNNC(=O)c1ccncc1)NCc1ccccc1 | – | 110 | 60.9% | 95.8 | 105% | 95.4% | 81.8 | 105% | 89.4% | – | 85.4 | 87.4 | 89% | 88% | 86.8% | – | 110% | 103% | 93.8% | – |
| O=[N+]([O-])c1ccc(O)c(S(=O)(=O)O)c1 | 110 | 127 | 88.7% | 114 | 102% | 100% | 98.1 | 104% | 98.6% | – | 102 | 97.3 | 121% | 97.5% | 98.2% | 116% | 99.3% | 109% | 117% | – |
| CC1CCC(C(=O)O)N1 (stereo not given) | – | 102 | 102% | 97.5 | 101% | 95% | 110 | 94.1% | 83.3% | 102 | 96 | 99.2 | 102% | 98.1% | 99.2% | 95.4% | 103% | 102% | 109% | 98.4 |
| CCOC(=O)/C(C#N)=C/c1cccc(C)c1 | 107 | 96 | 110% | 94.1 | 97.9% | 95.1% | 108 | 99% | 80.8% | 94.8 | 98.2 | – | 101% | 92% | 94.8% | 109% | 104% | – | – | – |
| COCCCC/C(=N\OCCN)c1ccc(C(F)(F)F)cc1 | 123 | 112 | 74% | 102 | 90.3% | 109% | 103 | 96% | 79.9% | – | 97.4 | 79.8 | 99.6% | – | 94.8% | 117% | 106% | 109% | 97.4% | – |
| S=C(Nc1ccccc1)N1CCCCC1 | – | 107 | 98.5% | 107 | 98.2% | 96.7% | 105 | 102% | 99.5% | 111 | 96.2 | 96.4 | 97% | 90.5% | 96.6% | 103% | 95.9% | 97.3% | 109% | 110 |
